Only some compounds are listed: those with a hit (about 7.4% of all), similar ones and a draw of the others.
Rab9 prom act = Rab9 promoter activation. Huh7 Rab9 promoter-luciferase reporter, luminescence, 24 h. Potency, µM (top dose mostly 9.22 µM), without a hit: at the top dose activation, negative = inhibition, hits mostly activators. actives 2.8% (n = 320,000). AID 485297; note: % of control where 0% means no effect; nearly all actives have a fitted effect of over 60% in size
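Quantitative HTS format; Huh7 Rab9-luciferase reporter cells (1500/well) receive compound 2 h post-plating, incubate 24 h at 37 °C, then get luciferase reagent for 10 min before luminescence reading.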
SMN2 splice up = increases expression of the SMN2 splice variant; HEK293 SMN2-luciferase splicing reporter, luminescence, 30-36 h; Potency, µM (highest dose often 46.1 µM), for the others: top-dose activity change, positive = activation, hits mostly activators; actives 2.8% (n = 210,000); note: % of control where 0% means no effect; nearly all actives have a fitted effect of over 55% in size
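qHTS luciferase splicing reporter: luminescence rises when SMN2 exon 7 is included in transfected HEK293 cells. Compound exposure lasted 30-36 h at 37C, with 4.5 mM final sodium butyrate as control, followed by a ONE-Glo read.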
FLuc modulator = inhibits or activates purified firefly luciferase, miR-21 counter-screen | P08659 | purified FLuc, Km substrates, luminescence inhibition | Potency, µM (highest dose often 57.5 µM), for inactives: at the top dose activity change, negative = inhibition, actives largely listed as inhibitors | actives 6.9% (n = 360,000);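 note: plate controls were vehicle for no effect and reference inhibitor for full effect; nearly all actives have a fitted effect of over 55% in size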
Target sequence (P08659 whole entry, looked up): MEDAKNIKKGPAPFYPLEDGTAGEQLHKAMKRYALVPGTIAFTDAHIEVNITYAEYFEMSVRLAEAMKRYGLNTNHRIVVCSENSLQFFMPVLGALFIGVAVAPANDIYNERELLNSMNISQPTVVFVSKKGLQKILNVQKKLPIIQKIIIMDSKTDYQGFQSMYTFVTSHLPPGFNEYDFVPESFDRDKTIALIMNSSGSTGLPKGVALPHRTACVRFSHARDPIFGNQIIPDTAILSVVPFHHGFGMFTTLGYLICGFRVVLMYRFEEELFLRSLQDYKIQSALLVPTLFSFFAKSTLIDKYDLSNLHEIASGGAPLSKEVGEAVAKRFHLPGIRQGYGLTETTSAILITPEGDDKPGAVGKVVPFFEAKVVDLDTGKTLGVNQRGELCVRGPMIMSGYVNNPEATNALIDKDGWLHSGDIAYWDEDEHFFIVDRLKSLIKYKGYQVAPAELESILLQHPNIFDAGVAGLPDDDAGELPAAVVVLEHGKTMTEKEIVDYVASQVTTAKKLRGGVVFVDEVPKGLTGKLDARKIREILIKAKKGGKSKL
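Purified P. pyralis luciferase, 10 nM final, with Km-level 10 uM D-luciferin and 10 uM ATP in 50 mM Tris acetate pH 7.5, 10 mM Mg acetate, 0.01% Tween-20, 0.05% BSA; 6-point qHTS titration about 60 µM downward; luminescence read.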
ELG1 genotoxic = induces genotoxicity in HEK293T cells with luciferase-tagged ELG1 | actives 1.3% (n = 330,000) | Potency, µM (titrated, usually from 46 µM), inactives show at the top dose activity change, positive = activation, hits mostly activators | HEK293T ELG1-luciferase reporter, luminescence, 16 h; note: % of control where 0% means no effect; nearly all actives have a fitted effect of over 60% in size
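16 hr compound incubation (37 °C, 5% CO2) of HEK293T cells carrying luciferase-tagged ELG1; luciferase then measured by ONE-Glo luminescence after 30 min at RT.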
NPC1 prom act = activates the NPC1 promoter; actives 2.4% (n = 320,000); Huh7 NPC1 promoter luciferase reporter, 24 h; Potency, µM (highest dose often 9.22 µM), inactives show at the top dose activation, hits mostly activators; note: % of control where 0% means no effect; nearly all actives have a fitted effect of over 60% in size
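NPC1 promoter–luciferase Huh7 cells; 24 h compound; luminescence.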
An asterisk follows results filed as active; [ ] = dose if it differs, or a comment. Calls come from the whole dose curve; as a rule, active = well fitted curve in the direction sought with a large enough effect; inconclusive = small, poorly fitted or top-dose-only effect, or another doubt; inactive = no such curve, though single readings can be large; an effect the other way counts as inactive or inconclusive. Potency is the fitted concentration of half-maximal effect.

For COc1ccc(OC)c(NC(=O)Cn2ccc3ccccc3c2=O)c1 the results were SMN2 splice up -8% and FLuc modulator 0%.
Screening Cc1cccc(NC(=O)c2cnc3ccccn3c2=O)c1 returned Rab9 prom act 0.32µM*, SMN2 splice up 0.71µM*, FLuc modulator 0.67µM*, ELG1 genotoxic 0.41µM* and NPC1 prom act 0.63µM*.
`CCCC(=O)Nc1ccc(NC(=O)c2ccccc2)nc1` gave Rab9 prom act 0.28µM*, FLuc modulator 4.8µM*, ELG1 genotoxic inconclusive and NPC1 prom act 0.32µM*.
For COc1ccc(-c2noc(-c3cc(-c4ccc(F)cc4)n[nH]3)n2)cc1 the results were FLuc modulator 4%.
Screening O=C(N/N=C\c1ccc2c(c1)CCC2)c1ccccc1O returned SMN2 splice up 0%[9.22 µM].
For O=C(CCNS(=O)(=O)c1ccc2c(c1)CCCC(=O)N2)NCc1ccc(Cl)cc1 the results were FLuc modulator 3%.
For COC(=O)c1cc(-c2ccc3c(c2)OCO3)nc2ccccc12 the results were Rab9 prom act 1%, SMN2 splice up -23%, FLuc modulator 17µM*, ELG1 genotoxic -6% and NPC1 prom act -10%.
`O=C(/C=C/c1ccc2c(c1)OCO2)NC1CCCC1` gave Rab9 prom act 0%, FLuc modulator 15µM*, ELG1 genotoxic 15% and NPC1 prom act 4%.
`O=C(Nc1nc2c(s1)CCCC2)c1cc(-c2ccccc2)nc2ccccc12` gave Rab9 prom act -11%, SMN2 splice up -7%, FLuc modulator inconclusive, ELG1 genotoxic 0% and NPC1 prom act -10%.
For CCN(Cc1cc(Cl)cc(C)c1O)Cc1c(O)ccc2ccccc12 the results were SMN2 splice up -17%[9.22 µM].
`CCn1cc(C2=NOC(C(=O)Nc3ccc4c(c3)OCO4)C2)c(C)n1` (configuration not stated) gave Rab9 prom act 0%, SMN2 splice up -33%, FLuc modulator -11%, ELG1 genotoxic -5% and NPC1 prom act -2%.
Cc1nnc(N2C(=O)c3oc4ccccc4c(=O)c3C2c2cccc(OCCC(C)C)c2)s1 (configuration not stated) was read as SMN2 splice up 0% and FLuc modulator -6%.
`Cc1cccc(N=C2NC(=O)/C(=C/c3cccs3)S2)c1` gave Rab9 prom act -2%, SMN2 splice up 13%, FLuc modulator inconclusive, ELG1 genotoxic -1% and NPC1 prom act 8%.
Oc1cccc2ccc(/C=C/c3ccccc3Cl)nc12 was read as Rab9 prom act 4%, FLuc modulator 1.9µM*, ELG1 genotoxic 18µM* and NPC1 prom act inconclusive.
For COc1ccc2cc(-c3cc(C(=O)OCC(=O)Nc4c(C)n(C)n(-c5ccccc5)c4=O)c4ccccc4n3)ccc2c1 the results were Rab9 prom act inconclusive, SMN2 splice up 2µM*, FLuc modulator 0.13µM*, ELG1 genotoxic 2% and NPC1 prom act inconclusive.
For O=C(NCCc1ccccc1)c1ccc(CSc2nc3ccncc3n2Cc2ccccc2F)cc1 the results were SMN2 splice up inconclusive and FLuc modulator -18%.
For O=C(CCN1C(=O)/C(=C/c2ccco2)SC1=S)Nc1ccc(C(=O)O)c(O)c1 the results were Rab9 prom act -3%, FLuc modulator 7.6µM*, ELG1 genotoxic -3% and NPC1 prom act -1%.
`Cc1ccc(C(=O)CSc2nnc(C)s2)cc1` gave Rab9 prom act 2.2µM*, SMN2 splice up inconclusive, FLuc modulator 13µM*, ELG1 genotoxic inconclusive and NPC1 prom act 2.2µM*.
`Cc1cccc(OCc2nnc(SCC(=O)Nc3ccc(C)cc3C)o2)c1` gave SMN2 splice up -6% and FLuc modulator -14%.
Cc1ccc(-n2nc(C(=O)N3CCN(c4cccc(C(F)(F)F)c4)CC3)c3c4ccccc4n(C)c3c2=O)cc1 was read as SMN2 splice up -12% and FLuc modulator 0%.
c1ccc(OCc2nc3ccccc3s2)cc1 was read as Rab9 prom act 2.8µM*, SMN2 splice up 13µM*, FLuc modulator 3.4µM*, ELG1 genotoxic inconclusive and NPC1 prom act 2.5µM*.
For COC(=O)N1[C@H](C)C=C[C@]1(Cc1ccccc1)C(=O)NCc1ccc(N(C)C)cc1 the results were SMN2 splice up 13µM*.
For CSc1nc(O)c(N=Nc2ccc(F)cc2F)c(=O)[nH]1 the results were Rab9 prom act 26%[1.84 µM], FLuc modulator 0.85µM*, ELG1 genotoxic inconclusive and NPC1 prom act inconclusive.
O=C(COc1ccccc1Cl)Nc1ccccc1OCc1cc(=O)n2ccccc2n1 was read as FLuc modulator 19µM*.
For Cc1noc(C)c1COc1cccc(C(=O)Nc2ccc(OCc3ccccc3)cc2)c1 the results were Rab9 prom act -1%, SMN2 splice up -8%, FLuc modulator 8.5µM*, ELG1 genotoxic -10% and NPC1 prom act 0%.
Cc1ccc(Cn2ccc(C3CC3)n2)cc1 was read as Rab9 prom act inconclusive, SMN2 splice up inconclusive, FLuc modulator 17µM*, ELG1 genotoxic 24% and NPC1 prom act inconclusive.
CC(OC(=O)c1ccc(NC(=O)CC#N)cc1)C(=O)Nc1ccc(Oc2ccccc2)cc1 (configuration not stated) was read as Rab9 prom act 3%, FLuc modulator 1%, ELG1 genotoxic 1% and NPC1 prom act 1%.
Screening Cc1ccc(C)c(N2CCN(c3c(CN4CCCC4)c(=O)oc4ccccc34)CC2)c1 returned SMN2 splice up 9% and FLuc modulator -1%.
Screening Cc1nc(N)sc1-c1csc(N(C)c2ccc(O)cc2)n1 returned Rab9 prom act inconclusive, SMN2 splice up inconclusive, FLuc modulator 4.8µM*, ELG1 genotoxic inconclusive and NPC1 prom act inconclusive.
CCN1CCN(C(=O)c2cc(-c3ccc(Cl)s3)nc3ccccc23)CC1 was read as Rab9 prom act -1%, FLuc modulator 19µM*, ELG1 genotoxic -6% and NPC1 prom act -2%.
`CCOC(=O)c1c(C)[nH]c(C(=O)Nc2ccc(C)c(Cl)c2)c1C` gave Rab9 prom act 4µM*, SMN2 splice up 11µM*, FLuc modulator 2.4µM*, ELG1 genotoxic inconclusive and NPC1 prom act 2µM*.
CCn1c(SCC(=O)Nc2ccc3c(c2)oc2ccccc23)nnc1-c1ccc(N)cc1 was read as Rab9 prom act 4%, SMN2 splice up -13%, FLuc modulator 2.7µM*, ELG1 genotoxic -9% and NPC1 prom act -5%.

Screening data (PubChem)
